Compounds with a hit are over-represented: about 0.84% of the library has one in this group of screens.
SRC1 TRFRET art – TR-FRET artefact, counter-screen to PPARgamma/SRC-1 agonist assay; TR-FRET detection artefact counter-screen, emission ratio; hits give high values; TR-FRET ratio at 8 µM; 99,000 compounds, 0.34% hits; AID 1051; in the data active = TR-FRET ratio above about 2300
PPARg SRC2 recr – agonists of SRC-2 recruitment by human PPARgamma | P37231 | PPARgamma LBD-SRC-2 recruitment, biochemical | activation, % at 8 µM | 200,000 compounds, 0.34% hits; in the data active = activation above about 22%
Target sequence (P37231 whole entry, looked up, the tested form may be a part): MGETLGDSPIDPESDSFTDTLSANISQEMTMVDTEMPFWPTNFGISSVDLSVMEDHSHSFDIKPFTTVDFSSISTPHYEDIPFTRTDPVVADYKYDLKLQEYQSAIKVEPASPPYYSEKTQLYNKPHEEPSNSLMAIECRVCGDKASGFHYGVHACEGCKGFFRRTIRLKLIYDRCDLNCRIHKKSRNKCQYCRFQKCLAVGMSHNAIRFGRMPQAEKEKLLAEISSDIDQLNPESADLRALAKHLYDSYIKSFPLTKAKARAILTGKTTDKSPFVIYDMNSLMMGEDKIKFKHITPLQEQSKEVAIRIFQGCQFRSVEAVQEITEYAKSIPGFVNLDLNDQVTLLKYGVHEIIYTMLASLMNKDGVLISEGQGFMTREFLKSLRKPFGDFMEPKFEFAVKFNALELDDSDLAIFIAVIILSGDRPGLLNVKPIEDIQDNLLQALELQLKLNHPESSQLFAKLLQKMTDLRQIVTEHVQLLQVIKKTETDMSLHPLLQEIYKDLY
PPARg SRC1 recr – promotes SRC-1 coactivator recruitment by human PPARgamma; P37231; PPARgamma-SRC-1 coactivator recruitment biochemical assay; activation, % at 8 µM; 200,000 compounds, 0.41% hits; AID 631; in the data active = activation above about 19%
SRC3 TRFRET art – TR-FRET artefact, counter-screen to PPARgamma/SRC-3 agonist assay | TR-FRET ratio at 8 µM | 99,000 compounds, 0.39% hits | PPARgamma/SRC-3 format; hits give high values
TR-FRET SRC-2 ct – counter-screen for PPARgamma SRC-2 recruitment agonists: TR-FRET artefact | hits give high values | TR-FRET ratio at 8 µM | 200,000 compounds, 0.4% hits | AID 1049
PPARg SRC3 recr – agonists of human PPARgamma SRC-3 coactivator recruitment; biochemical PPARgamma/SRC-3 coactivator recruitment assay; 200,000 compounds, 0.26% hits; AID 731; activation, % at 8 µM; in the data active = activation above about 23%
A number is an active result; – = inactive; · = not tested or not shown. Cut-off read from the data, not from the text of the source, unless noted: active = TR-FRET ratio above about 2000; inactive = the rest.

SMILES	SRC1 TRFRET art	PPARg SRC2 recr	PPARg SRC1 recr	SRC3 TRFRET art	TR-FRET SRC-2 ct	PPARg SRC3 recr
CC(=O)OC[C@H]1O[C@H](CCO/N=C(\C)CCN2CCCc3nc(C)c(C)cc32)C=C[C@@H]1OC(C)=O	–	–	–	–	–	–
COc1ccc(C(=O)NCc2ccc3c(c2)cc(C)n3C)cc1OC	–	–	–	–	–	–
CCc1cc2ccc(OC)cc2nc1SCC(=O)NNC(=O)c1ccco1	–	–	–	–	2005	–
CSc1ccc(/C=C/C(=O)c2ccc(NC(=O)Cc3ccccc3)cc2)cc1	·	–	–	·	2038	–
CCOC(=O)c1c(NC(=O)CSc2c[nH]c3ccccc23)sc2c1CCC2	–	–	–	4916	–	–
O=C(CNC(=O)c1cccs1)OCC(=O)c1ccc2ccccc2c1	·	–	–	·	–	–
COc1ccc(CC(=O)N/N=C/c2cccn2-c2ccc([N+](=O)[O-])cc2)cc1OC	–	–	–	–	–	–
COc1ccc(OC)c(-c2c3cc(O)c(=O)cc-3oc3cc(O)c(O)cc23)c1	–	23	–	–	–	–
Cc1nc2ccc(NC(=O)c3cc(S(=O)(=O)N(C)c4ccccc4)ccc3Cl)cc2s1	–	–	–	–	–	–
CN1C(=O)CC(NNC(=O)c2ccc(Cl)cc2)C1=O (stereo not drawn)	·	–	–	·	–	–
COc1ccc(OC)c(NC(=O)CSc2nnc(-c3cccnc3)s2)c1	–	–	–	–	–	–
O=C(CN1CCCCC1)Nc1cccc2c1OCO2	·	–	–	·	–	–
COc1ccc(NS(=O)(=O)c2ccc(N3CCOCC3)c(NC(=O)c3ccc(OC)cc3)c2)cc1	–	–	–	–	–	–
O=C(c1cc2sccc2n1Cc1ccc(F)cc1)N1CCN(c2nc3ccccc3s2)CC1	·	–	–	·	2655	–
O=c1c(-c2n[nH]c(=S)n2-c2ccccc2)cccn1Cc1cccc(Cl)c1	–	–	–	–	1986	–
COc1ccc(Nc2cnn(-c3nc4ccccc4s3)c(=O)c2Cl)cc1	–	–	–	–	–	–
CSc1nc2sccc2c(=O)[nH]1	–	–	–	–	–	–
Cc1cccc(N2C(S)=C(C#N)C(=O)NC2c2ccco2)c1 (stereo not drawn)	–	–	–	–	–	–
O=C(Nc1ccccn1)c1cc(-c2cccc(Cl)c2)nc2ccccc12	2351	–	–	2298	–	–
C=CCNC(=O)c1ccc(-c2nc(-c3ccc(Cl)cc3Cl)cs2)cc1	·	–	19	·	–	–
CC(C)(C)C1CCc2c(sc(NC(=O)c3cccs3)c2C(N)=O)C1 (stereo not drawn)	·	24	–	·	–	–
CCOc1nc(-c2ccccc2)ccc1-c1noc(-c2cccs2)n1	·	–	34	·	–	–
COc1cc(S(=O)(=O)NC2CCCCC2C)ccc1-n1cnnn1 (stereo not drawn)	–	–	–	–	–	–
Cc1ccc(/C=C/C(=O)Nc2nnc(C)s2)o1	–	–	–	–	–	–
O=C(NCc1ccco1)c1cc(-c2ccncc2)nc2ccccc12	·	–	–	·	–	–
SMILES	SRC1 TRFRET art	PPARg SRC2 recr	PPARg SRC1 recr	SRC3 TRFRET art	TR-FRET SRC-2 ct	PPARg SRC3 recr
Cc1nc(SCC(=O)Nc2ccccc2)c2oc3ccccc3c2n1	·	–	–	·	–	–
CCn1cc(S(=O)(=O)Nc2ccccc2C(F)(F)F)cn1	–	23	–	–	–	–
COc1ccc(N2CC(NC(=O)Nc3ccccc3)CC2=O)cc1 (stereo not drawn)	–	–	–	–	–	–
COc1cccc(-c2nn(-c3ccccc3)cc2C(=O)OCC(=O)Nc2ncc(Cl)cc2Cl)c1	2559	–	–	3059	2626	–
O=C(CCc1ccccc1)NNC(=O)c1ccco1	·	–	–	·	–	–
Cc1nn(Cc2c(F)cccc2Cl)c(C)c1[N+](=O)[O-]	–	–	21	–	–	–
COc1cc(C#N)c(NC(=S)N2CCOCC2)cc1OC	–	–	–	–	2021	–
O=C(COC(=O)c1ccccc1NC(=O)c1ccco1)NC1CC1	–	–	–	–	2060	–
COc1ccc(S(=O)(=O)CCC(=O)N2CCN(c3ccc(F)cc3)CC2)cc1	–	–	–	–	–	–
CC(C)CCNC(=O)NC(=O)COC(=O)/C=C/c1cccc([N+](=O)[O-])c1	–	–	–	–	–	–
COC(=O)CSc1nc(C)c(C(=O)Nc2ccccc2C)c(-c2ccc(Cl)cc2)c1C#N	–	–	–	2162	–	–
Cc1ccc2nc(N3C(=O)C(O)=C(C(=O)c4ccco4)C3c3cccs3)sc2c1 (stereo not drawn)	·	47	38	·	2260	64
O=[N+]([O-])c1ccc(-c2ccc(C=Nc3cccc4ccccc34)o2)cc1	·	–	–	·	–	–
COc1ccc(-c2cc(-c3cccs3)c(C#N)c(SCC(=O)NCc3ccccc3)n2)cc1	·	–	39	·	–	–
CS(=O)(=O)c1nc(-c2ccccc2)cc(-c2ccccc2)c1C#N	·	–	–	·	–	–
Cc1ccccc1NC(C)C(=O)N/N=C/c1c[nH]c2ccccc12 (stereo not drawn)	–	–	–	–	–	–
COc1cc(-c2nc(-c3ccc(Br)o3)no2)cc(OC)c1OC	·	–	–	·	–	–
O=C(CSc1nnnn1-c1ccccc1)Nc1nsc(-c2ccc(Cl)cc2)n1	–	–	–	2179	–	–
CCCc1nnc(NC(=O)c2cccc(OC)c2)s1	·	–	–	·	–	–
O=c1[nH]n(-c2ccccn2)c(=O)c2ccccc12	·	–	–	·	–	–
CC1CC(C)(C)NC(=S)N1CCCC(=O)N1CCN(c2ccccc2F)CC1 (stereo not drawn)	2350	–	–	–	–	–
CSc1nc(SCC(=O)NC(c2ccccc2)c2ccccc2)c2c3c(sc2n1)CN(C)CC3	·	–	–	·	2069	–
CC1CCCN(C(=S)Nc2ccc(Nc3ccccc3)cc2)C1 (stereo not drawn)	–	–	–	–	–	–
Cc1sc(-n2c(C)cc(/C=N/n3cnnc3)c2C)c(C#N)c1C	·	–	–	·	–	29
COCCn1c(=NC(=O)c2cc(Cl)sc2Cl)sc2cc(S(N)(=O)=O)ccc21	–	–	–	–	–	–
SMILES	SRC1 TRFRET art	PPARg SRC2 recr	PPARg SRC1 recr	SRC3 TRFRET art	TR-FRET SRC-2 ct	PPARg SRC3 recr
CCN(CC)c1ccc(C=Nc2cc(C)ccc2C)c(O)c1	–	–	21	–	–	–
COc1ccc(OCC(=O)NC(=S)Nc2ccc3c4c(cccc24)CC3)cc1	–	–	–	2132	–	–
C/C(=N\Nc1nc2ccccc2s1)c1ccc(Br)s1	–	–	23	–	–	–
CC(C)c1ccc(C2CC(c3ccc(Br)cc3)=NN2C(N)=S)cc1 (stereo not drawn)	–	–	–	–	–	–
O=c1[nH]n(-c2ccccc2)c(=O)c2ccccc12	–	–	20	–	–	–
CC1(C)CN(c2ccc(CC#N)cc2)C1=O	–	–	–	–	–	–
Cc1cc(OCC(=O)Nc2cc(-c3nn4c(C)nnc4s3)ccc2C)ccc1Cl	·	–	89	·	–	–
CCNC(=S)N=Nc1c(O)[nH]c2ccc([N+](=O)[O-])cc12	–	–	–	–	1982	–
O=C(Cc1sc(-c2ccccc2Cl)nc1-c1ccccc1)Nc1ccccc1	·	–	75	·	–	–

Screening data from PubChem BioAssay.
